Bioassay records deposited in PubChem by several laboratories.
Rows were chosen to be rich in hits. Some 1.5% of all compounds tested hit in one or more screens of this group.
BCLXL inh = Bcl-xL (human) inhibition | Q07817 | GST-Bcl-xL / FITC-Bim BH3 peptide fluorescence polarization | inhibition, % at 10.9 µM | 320,000 compounds, 0.7% hits | AID 2129;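 active = inhibition above the mean of all tested compounds plus 3 SD, cutoff set per campaign, cut at about 30% in these data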;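 note: 0% = DMSO wells and 100% = unlabeled Bim-BH3 peptide competitor; inhibitors lower millipolarization by displacing the labeled peptide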
Target sequence (Q07817 whole entry, looked up): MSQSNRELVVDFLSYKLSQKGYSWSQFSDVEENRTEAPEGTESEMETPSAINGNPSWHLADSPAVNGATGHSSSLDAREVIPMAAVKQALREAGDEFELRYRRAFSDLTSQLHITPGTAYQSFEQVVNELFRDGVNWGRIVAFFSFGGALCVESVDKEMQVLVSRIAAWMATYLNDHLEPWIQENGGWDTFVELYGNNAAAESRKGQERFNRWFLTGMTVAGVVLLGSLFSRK
MCL1 BIM primary = MCL1-BIM-BH3 interaction inhibition (human); GST-MCL1 / FITC-Bim-BH3 fluorescence polarization; Q07820; inhibition, % at 10.9 µM; 320,000 compounds, 0.68% hits;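 active = inhibition above the mean inhibition of all tested compounds plus 3 SD, set per campaign, cut at about 40% in these data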;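 note: 0% = DMSO wells and 100% = unlabeled Bim-BH3 peptide control; higher means more loss of mP so more displacement of Bim peptide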
Target sequence (Q07820 whole entry, looked up): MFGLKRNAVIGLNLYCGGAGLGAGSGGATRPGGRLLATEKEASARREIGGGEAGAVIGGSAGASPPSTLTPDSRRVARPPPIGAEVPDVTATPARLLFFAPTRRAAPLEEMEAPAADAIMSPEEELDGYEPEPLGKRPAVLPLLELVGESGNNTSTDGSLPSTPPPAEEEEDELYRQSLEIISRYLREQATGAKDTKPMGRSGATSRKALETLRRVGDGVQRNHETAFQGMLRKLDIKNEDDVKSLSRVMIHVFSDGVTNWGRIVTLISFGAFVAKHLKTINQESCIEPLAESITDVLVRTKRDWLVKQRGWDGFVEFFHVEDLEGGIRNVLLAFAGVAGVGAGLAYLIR
E coli Lon inh = E. coli protease La inhibition. P0A9M0. purified E. coli Lon protease, fluorescence polarization. inhibition, % at 7.94 µM. 360,000 compounds, 0.42% hits. AID 602123; in the data active = inhibition above about 13%, passing the limit was not always enough;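 note: 0% = enzyme with probe and DMSO and 100% = no enzyme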
MEX-5 binding = C. elegans MEX-5 TCR-2 RNA binding activity; Q9XUB2; MEX-5/FITC-TCR2 RNA binding, fluorescence polarization; stronger effect = lower value; activity score (negative = inhibition of binding), % at 10 µM; 300,000 compounds, 0.38% hits;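 active = inhibition past about -25% in most replicates, and total fluorescence under double the plate's negative control median, limit read from the data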;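 note: 0% = DMSO and -100% = 5 µM competing unlabeled TCR2 RNA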
EBV gp42 block = blocks Epstein-Barr virus glycoprotein 42 binding. Q1HVG2. Fluorescence polarization binding assay, mP read-out. inhibition, % (tested at 21.74 µM). 220,000 compounds, 0.42% hits. AID 1085; in the data active = inhibition above about 50%
GLD-1 TGE inh = GLD-1-TGE RNA interaction inhibition (C. elegans). purified GLD-1 + fluorescein TGE RNA, fluorescence polarization. Q17339. inhibition, % at 5.96 µM. 320,000 compounds, 0.44% hits;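 active = percent inhibition above a per-plate cutoff, the plate mean of test compounds plus 3 SD, cut at about 30% in these data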;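 note: 0% = DMSO wells with GLD-1 and probe and 100% = wells lacking GLD-1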
GLD1 RNA confirm = GLD-1 TGE RNA interaction inhibition, confirmation | inhibition, % at 5.96 µM | shares compounds with GLD-1 TGE inh | 550 compounds, 10% hits | GLD-1/FL-TGE RNA fluorescence polarization, biochemical;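 active = average inhibition across triplicates above the hit cutoff set in the primary screen, cut at about 32% in these data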;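 note: 0% = GLD-1 with RNA probe and DMSO and 100% = wells lacking GLD-1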
E coli Lon conf = confirmation of E. coli Lon protease inhibitors; 1,400 compounds, 31% hits; inhibition, % at 7.94 µM; purified E. coli Lon, fluorescence polarization; shares compounds with E coli Lon inh; AID 602230; in the data active = inhibition above about 16%;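 note: 0% = enzyme with probe and DMSO and 100% = no enzyme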
An asterisk follows results filed as active; · = no result shown; + = active, no number.

SMILES	BCLXL inh	MCL1 BIM primary	E coli Lon inh	MEX-5 binding	EBV gp42 block	GLD-1 TGE inh	GLD1 RNA confirm	E coli Lon conf
Brc1ccc(C2=CC(c3ccco3)n3nnnc3N2)cc1 (stereo not drawn)	-3	-65	-5	-1	-5	-9	·	·
CCCCC1OC2(C)OC(=N)C1(C#N)C(C#N)(C#N)C2c1ccccc1 (stereo not drawn)	21	11	29*	·	9	23	·	11
Nc1nc(=S)c2ncn(C3CCCC3)c2[nH]1	·	·	-1	0	-7	·	·	·
COc1cc(OC)cc(C(=O)NCc2ccc3c(c2)cc(C)n3C)c1	30*	35	46*	1	9	52*	7	6
CCNc1ccccc(-c2ccc3ccccc3n2)c1=O	22	27	-13	-1	15	13	·	·
O=C(CNC(=O)[C@@H]1Cc2ccccc2CN1)NCc1ccco1	5	5	-3	-2	·	6	·	·
COC(=O)CCN1CCc2cc(N=Nc3ccc([N+](=O)[O-])cc3)ccc21	-2	-1	1	-7	-18	-1	·	·
CC(=O)N1CCc2c(sc(NC(=O)C3CCN(S(=O)(=O)c4cccs4)CC3)c2C(N)=O)C1	6	3	-39	-3	·	28	·	·
Cc1ccc(NC(=O)CN2C(=O)N/C(=C/c3cc(C)n(-c4ccc(C(=O)O)cc4)c3C)C2=O)cc1	·	·	-8	·	29	·	·	·
Nc1ccc(S(=O)(=O)C(F)(F)F)cc1N	-1	-10	1	0	-7	6	·	·
O=c1oc2cc(O)ccc2cc1S(=O)(=O)c1ccccc1	27	30	19*	0	·	40*	12	43*
CCOC(=O)C1=C(O)/C(=C/c2ccc(-c3ccccc3C(=O)O)o2)SC1=Nc1ccc(C)cc1	·	·	-98	·	·	·	·	·
COc1cc(C(=O)NC(=S)Nc2ccc([N+](=O)[O-])cc2)cc(OC)c1OC	7	12	-12	0	6	32*	-3	·
CCC(CCC(=O)Nc1cccc([N+](=O)[O-])c1)C(=O)O (stereo not drawn)	-1	-4	5	·	-10	-1	·	·
COc1ccc2c(c1OC)C(=O)N(c1nc(SC)n[nH]1)C2=O	7	10	-6	-1	·	3	·	·
O=C(OCCOc1ccccc1F)c1cccc(S(=O)(=O)N2CCOCC2)c1	-6	-9	4	·	·	2	·	·
Oc1ccc(NC(=S)N=Nc2c(O)[nH]c3ccccc23)cc1	24	19	18*	-26*	2	0	·	21*
O=C(c1ccc(-c2ccc([N+](=O)[O-])cc2)o1)N1CCN(S(=O)(=O)c2cccs2)CC1	1	10	-8	·	·	2	·	·
CC(C)(C)c1cc[n+](-c2nc([O-])sc2C=O)cc1	19	19	0	1	17	2	·	·
COc1cc(C(=O)OCC(=O)N2CCOCC2)c([N+](=O)[O-])cc1OC	6	1	18*	0	·	5	·	-4
COc1ccc(NC(=O)Nc2ccc(F)cc2)cn1	20	24	7	-2	·	11	·	·
COc1ccc(NC(=O)Cc2ccccc2)cn1	38*	40*	14	-12	35	36*	35*	·
CC(=O)OCC(=O)Nc1ccc(C(C)=O)cc1	-7	-9	28*	-2	-109	-1	·	-9
C[C@H]1CN([C@@H](C)CO)C(=O)c2cccc(NC(=O)C3CC3)c2O[C@H]1CN(C)S(=O)(=O)c1cccs1	·	·	-3	·	·	3	·	·
CCOC(=O)[C@H]1[C@H]2COc3ccc(OC)cc3[C@@H]2N2C(=O)CN(Cc3ccc(Cl)cc3)C(=O)[C@@]12C	16	8	-5	·	·	38*	13	·
SMILES	BCLXL inh	MCL1 BIM primary	E coli Lon inh	MEX-5 binding	EBV gp42 block	GLD-1 TGE inh	GLD1 RNA confirm	E coli Lon conf
COc1ccc(S(=O)(=O)N2CCOC2CNC(=O)C(=O)NCc2ccc(F)cc2)cc1OC (stereo not drawn)	3	5	-4	2	·	-1	·	·
Cc1ccc(S(=O)(=O)Nc2cc3c(C(=O)Nc4ccccc4)c(C)oc3c3ccccc23)cc1	21	22	25*	0	45	128*	105*	40*
O=c1cc(-c2ccc(O)c(O)c2)oc2ccc3ccccc3c12	·	·	-3	·	·	·	·	·
O=C1c2ccccc2C(=O)c2c(O)c(O)cc(O)c21	·	·	+	·	·	70*	43*	+
CC(C)n1c2ccccc2c2cc([N+](=O)[O-])ccc21	4	6	56*	1	-8	1	·	-10
CN(C)S(=O)(=O)c1cccc(NC(=O)c2sccc2-c2ccccc2)c1	·	·	-4	0	·	·	·	·
CC(=O)N1CCN(C2=Nc3cccc4cccc2c34)CC1	37*	36	18*	-21	28	43*	38*	23*
Cc1cc2cc(CNS(=O)(=O)c3ccccc3)ccc2n1C	36*	47*	31*	-1	4	54*	11	20*
O=C1C2C3CCC(C3)C2C(=O)N1Cc1ccco1 (stereo not drawn)	-9	-9	-1	2	-13	2	·	·
Cc1cccc(C(=O)Nc2cccc3cccnc23)c1	·	·	-5	-3	·	·	·	·
O=C1c2ccc(-c3ccc(Cl)c(C(F)(F)F)c3)cc2S(=O)(=O)c2cccc(C(=O)N3CCN(c4ccc(Cl)cn4)CC3)c21	·	·	-19	·	·	5	·	·
CN1C2C=C3C(C#N)=C(N)C(C#N)(C#N)[C@@H](c4cccs4)C3C1CC2 (stereo partly drawn)	43*	46*	9	-11	-2	33*	4	·
Cc1cc2ccccc2n1CCNC(=O)c1ccc(Br)o1	34*	48*	9	-20	22	36*	11	·
CN(C)Cc1cc(O)c(CN(C)C)cc1O	64*	48*	32*	-35*	-14	63*	8	-65
CCCCC1=CC2=C(c3ccco3)C(=O)C(C)(OC(=O)c3ccc(OC)cc3)C(=O)C2=CN1C(CO)CO (stereo not drawn)	25	25	31*	-23	-3	34*	15	5
Cc1ccc(S(=O)(=O)N2CCOCC2)cc1C(=O)N1C(=O)c2cccc(N)c2C1=O	30*	32	0	-3	36	32*	18	·
CC(=O)N1CC=C2C(C#N)=C(N)C(C#N)(C#N)[C@H](c3ccoc3)[C@H]2C1	44*	52*	31*	-20	17	31*	18	15
O=C(O)/C=C/C(=O)Nc1ccc(OC(F)(F)F)cc1Br	5	-1	9	1	-11	6	·	·
CN(C)c1ccc(C(=S)N2CCCCC2)cc1	4	2	46*	-4	-11	3	·	5
